{"source": "PubChem BioAssay AID2501", "about": "(Southern Research Specialized Biocontainment Screening …, 2010)", "note": "Hit rate of the full screen: of about 2,200 compounds, about 1,200 (55%) were called active. No cut-off is given here; in the data, nearly all actives have IC50 up to about 92 µM. So high a share suggests a set chosen from earlier hits. The list shows a part of the results.", "data": [{"assay": "counter assay for TAg ATPase ADP read-out – biochemical, ADP-Hunter, fluorescence, counter-screen (AID 2501);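 note: purified T antigen ATPase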;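 for inhibition: 0% = enzyme with vehicle and 100% = reference inhibitor wells; higher means more inhibition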", "details": "series mostly up to 100 µM; inhibition: at the top concentration", "values": [{"smiles": "CN1CCc2[nH]c3ccc(C(=O)NN)cc3c2C1", "inhibition": "12.9% (inactive)"}, {"smiles": "CCOC(=O)c1ccc(NC(=O)CC2NCCNC2=O)cc1", "note": "(stereo not drawn)", "inhibition": "-11.5% (inactive)"}, {"smiles": "CCn1c(/C=C/c2c(C)[nH]c3ccccc23)nc2ccccc2c1=O", "inhibition": "-12.5% (inactive)"}, {"smiles": "CCOC(=O)c1c(N)ssc1=S", "inhibition": "20.8% [at 12.5 µM] (inactive)"}, {"smiles": "CCOc1ccc(NCc2cccn2-c2nnc(N3CCC(C(=O)NCCCN4CC(C)CC(C)C4)CC3)s2)cc1", "note": "(stereo not drawn)", "IC50": "7.15 µM (active)"}, {"smiles": "COc1ccc(NC(=O)CN(C)C(=O)CCc2nc3cc(S(=O)(=O)N4CCOCC4)ccc3n2C)cc1", "inhibition": "-2.23% (inactive)"}, {"smiles": "Cn1c(SCC(=O)c2ccc(O)c(O)c2)nnc1-c1cccs1", "IC50": "15.9 µM (active)"}, {"smiles": "O=C(CCN1CCN(c2ccccc2)CC1)N/N=C/c1ccc(O)c(O)c1O", "inhibition": "-207% (inactive)"}, {"smiles": "CCOC(=O)N1CCN(C(=O)c2ccc3c(SCC(=O)O)c4c(nc3c2)CCCC4)CC1", "inhibition": "-5.78% (inactive)"}, {"smiles": "CN(C)c1ccc(NS(=O)(=O)c2cccc(Cl)c2)cc1", "IC50": "13 µM (active)"}, {"smiles": "CCOc1cc(/C=N/Nc2nc(C)cc(=O)[nH]2)ccc1O", "IC50": "2.82 µM (active)"}, {"smiles": "Cc1ccc2nsnc2c1NS(=O)(=O)c1c(C)ccc2nsnc12", "inhibition": "-23.3% (inactive)"}, {"smiles": "Cc1cc(N/N=C/c2ccc(O)cc2O)nc(N2CCOCC2)n1", "IC50": "22.7 µM (active)"}, {"smiles": "N#CSCC(=O)c1cccc2ccccc12", "inhibition": "13.2% (inactive)"}, {"smiles": "Cc1ccccc1CN(C)C(=O)COC(=O)CSc1ccc([N+](=O)[O-])cc1", "inhibition": "-30.8% (inactive)"}, {"smiles": "CCc1cccc2c(C(=O)CN3C(=O)NC(C)(c4cccc5ccccc45)C3=O)c[nH]c12", "note": "(stereo not drawn)", "inhibition": "-8% (inactive)"}, {"smiles": "O=C(O)CC1S/C(=N/N=C/C2CC=CCC2)NC1=O", "note": "(stereo not drawn)", "inhibition": "12.7% (inactive)"}, {"smiles": "Cc1ccc(-c2cc(-c3ccco3)c(C#N)c(=O)[nH]2)cc1", "inhibition": "-5.39% (inactive)"}, {"smiles": "CCC(=Nc1ccccc1O)C1=C(O)CC(c2ccccc2)CC1=O", "note": "(stereo not drawn)", "IC50": "8.32 µM (active)"}, {"smiles": "CC(C)(C)c1cc(C(=O)N/N=C/c2ccc(O)cc2)n(-c2ccccc2)n1", "IC50": "61.4 µM (active)"}, {"smiles": "CC(C)(C)NC(=O)NC(=O)CN1CCN(c2ccc(O)cc2)CC1", "IC50": "4.89 µM (active)"}, {"smiles": "COc1ccccc1N1CCN(C(=O)C2CCN(S(=O)(=O)c3ccc(C)cc3)CC2)CC1", "inhibition": "-16.4% (inactive)"}, {"smiles": "Oc1ccc(NCc2cccs2)cc1", "IC50": "4.39 µM (active)"}, {"smiles": "O=c1cc(CN2CCN(Cc3ccc(F)cc3)C(CCO)C2)[nH]c2ccccc12", "note": "(stereo not drawn)", "inhibition": "5.78% (inactive)"}, {"smiles": "CS(=O)(=O)c1ccc(NC(=O)CCN2C(=O)C3CCCCC3C2=O)cc1", "note": "(stereo not drawn)", "inhibition": "-26.7% (inactive)"}, {"smiles": "O=c1cc(-c2ccc(O)cc2)oc2cc(O)c(C3OC(CO)C(O)C(O)C3O)c(O)c12", "note": "(stereo not drawn)", "IC50": "18.6 µM (active)"}, {"smiles": "COc1ccc(Cc2nc3ccccc3n2CC(=O)N/N=C/c2ccc(O)cc2)cc1OC", "IC50": "4.33 µM (active)"}, {"smiles": "Cc1ccc(Cn2c(=S)[nH]c3ccc(N4CCOCC4)cc3c2=O)o1", "inhibition": "9.7% (inactive)"}]}]}
